Hits are enriched below; roughly 2.4% of the tested compounds scored in any of these assays.
D2 ag-1: HTS Assay for Allosteric Agonists of the Human D2 Dopamine Receptor: Primary Screen for Agonists; AID 485358, 2010; activation, % at 2 µM; HEK293 T-REx D2 cells, calcium flux agonist mode; 340,000 tested, 0.53% active;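 active = activation over 3 SD above normal in the single-dose calcium agonist read, cut at about 30% in these data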
Target sequence (P14416 whole entry, looked up): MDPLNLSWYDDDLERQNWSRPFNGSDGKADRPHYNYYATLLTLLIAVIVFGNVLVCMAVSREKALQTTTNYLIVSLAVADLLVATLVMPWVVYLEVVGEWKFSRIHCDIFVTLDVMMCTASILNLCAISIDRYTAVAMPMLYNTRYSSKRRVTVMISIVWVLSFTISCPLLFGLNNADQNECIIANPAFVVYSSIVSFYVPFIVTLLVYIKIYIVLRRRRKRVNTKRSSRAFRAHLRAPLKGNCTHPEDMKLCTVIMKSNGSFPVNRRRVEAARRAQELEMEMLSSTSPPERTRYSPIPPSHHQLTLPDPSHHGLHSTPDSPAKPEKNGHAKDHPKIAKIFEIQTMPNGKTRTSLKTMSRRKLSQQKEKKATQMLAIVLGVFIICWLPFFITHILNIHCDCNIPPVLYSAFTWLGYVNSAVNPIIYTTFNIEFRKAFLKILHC
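Tetracycline-induced HEK293 T-REx cells with force-coupled D2 receptor, plated overnight at 30 C, loaded with no-wash calcium dye. After a 10 s baseline, compound was pin-added and calcium flux read kinetically for 180 s; calcium rises flagged agonists.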
D2 antagonist: HTS Assay for Allosteric Antagonists of the Human D2 Dopamine Receptor: Primary Screen for Antagonists | HEK293 TREx D2 cells, calcium flux, dopamine EC80 | AID 485344, 2010 | 340,000 tested, 2% active | D(2) dopamine receptor (Homo sapiens), P14416 | inhibition, % at 10 µM; in the data active = inhibition above about 30%; inactive = below that, where a call was filed
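Measurement of antagonist activity uses fluorescent calcium dye in inducible HEK293 T-REx D2 cells: 10 s baseline, compound addition with 180 s read, EC80 dopamine addition with a further 180 s read.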
D2 PAM-1: Beta-Arrestin HTS for Positive Allosteric Modulators of the Human D2 Dopamine Receptor: Potentiators; D(2) dopamine receptor (Homo sapiens), P14416; DiscoveRx D2 beta-arrestin cells, luminescence, 90 min; 100% = 57 uM dopamine signal; potentiation, % (test concentration not listed); 360,000 tested, 0.23% active; AID 624464, 2012; in the data active = potentiation above about 50%; inconclusive = mostly about 30% to 49%
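D2 cells co-treated with compound plus 50 nM dopamine (EC20) for 90 min at 37 deg C to detect potentiation. Beta-arrestin recruitment was read as enzyme-fragment luminescence after 1 h at ambient temperature. Full response was set by 57 uM dopamine.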
D2 ag-2: Beta-Arrestin HTS for Positive Allosteric Modulators of the Human D2 Dopamine Receptor: Agonists. DiscoveRx PathHunter D2 beta-arrestin, luminescence, 90 min; 100% = 57 uM dopamine signal. activation, % (no concentration beside the values). 360,000 tested, 0.084% active. D(2) dopamine receptor (Homo sapiens), P14416; in the data active = activation above about 40%; inconclusive = between about 15% and that limit
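DiscoveRx PathHunter D2 beta-arrestin cells (2,100/well) attached overnight, then compound-stimulated 90 min at 37 C in HBSS/10 mM HEPES/0.1% Tween-20 buffer; beta-galactosidase complementation read by luminescence after 1 h at ambient temperature. Dopamine 57 uM final (EC100) as control.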
D2 PAM-2: HTS Assay for Positive Allosteric Modulators of the Human D2 Dopamine Receptor: Primary Screen for Potentiators. D(2) dopamine receptor (Homo sapiens), P14416. AID 485347, 2010. HEK293 T-REx D2, calcium flux, EC20 dopamine potentiation. potentiation, % at 10 µM. 340,000 tested, 0.34% active;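 active = potentiation over 3 SD above the plate norm, cut at about 30% in these data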
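Tetracycline-induced HEK293 T-REx cells force-coupled to calcium signalling expressed D2; compounds were pin-added after a 10 s baseline, read kinetically 180 s, then an EC20 dopamine challenge followed with a further 180 s calcium read.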
Large screens that a line does not name were inactive; ! = not confirmed by another sample.

COc1ccc(-c2noc(CN(C)S(=O)(=O)c3ccc(Cl)cc3)n2)cc1OC	D2 PAM-2 45
O=C(c1ccc2nc[nH]c2c1)N1CCc2ccccc2C1	D2 antagonist 35
COc1ccc(NC(=O)Nc2nnc(N3CCCCCC3)s2)c(OC)c1	none (no result: D2 antagonist, D2 PAM-1, D2 ag-2)
CC1CCN(c2ccc(-c3cccc(NS(=O)(=O)c4ccc(Cl)s4)c3)nn2)CC1	none (no result: D2 antagonist, D2 PAM-1, D2 ag-2)
O=C(NCCCO)c1c(O)c2cccc3c2n(c1=O)CCC3	none
CCOC(=O)c1c(C)[nH]c(N=Nc2ccc(C)cc2)c1C	none
Cc1ccc(N2C(=O)[C@@H]3CSC(c4ccc(C(F)(F)F)cc4)N3C2=O)cc1 (stereo partly specified)	none (no result: D2 antagonist, D2 PAM-1, D2 ag-2)
Cc1ccccc1C(c1ncccc1C)N(C)C(=O)C1CCN(CCOc2ccc(Cl)cc2Cl)CC1 (stereo unspecified)	none (no result: D2 ag-1, D2 antagonist, D2 PAM-2)
O=C(c1ccccc1)N1CCCCC(Cl)C1=O (stereo unspecified)	D2 antagonist 31.1
COc1cc(OC)cc(C(=O)NC(=S)N2CCCCC2c2cccnc2)c1 (stereo unspecified)	D2 antagonist 41
CCOc1ccc(NC(=O)CSc2nc3ccsc3c(=O)n2CCC(C)C)cc1	none (no result: D2 antagonist, D2 PAM-1, D2 ag-2)
CC1C(=O)Nc2ccc(S(=O)(=O)NCc3ccc(N(C)C)cc3)cc2NC1=O (stereo unspecified)	none (no result: D2 ag-1, D2 antagonist, D2 PAM-1, D2 ag-2)
CC1CCCN(CCCNC(=O)c2cn(C)c3ccc(S(=O)(=O)N(C)C4CCCCC4)cc3c2=O)C1 (stereo unspecified)	D2 antagonist 37
COc1ccc(C(=S)N2CCOCC2)cc1OC(=O)c1ccc([N+](=O)[O-])cc1	none
CC(NC(=O)Cn1cc2c(n1)CCCCC2)c1ccccc1 (stereo unspecified)	D2 antagonist 35
O=C(CCc1ccc(S(=O)(=O)N2CCOCC2)cc1)Nc1nc(COc2ccccc2)cs1	none
O=C(O)CCSc1nc(C(F)(F)F)cc(=O)n1-c1ccccc1	D2 antagonist 33
CC1CC(C)CN(C(=O)C(NS(=O)(=O)c2ccc3c(c2)oc(=O)n3C)C(C)C)C1 (stereo unspecified)	none
CN(C)CCN1CCN(C2CN(C3CCCC3)S(=O)(=O)C2)CC1 (stereo unspecified)	none (no result: D2 ag-1, D2 antagonist, D2 PAM-2)
Cc1cc(C)c(NC(=O)CSc2ccc(-c3sc(-c4ccccc4)nc3C)nn2)c(C)c1	none (no result: D2 antagonist, D2 PAM-1, D2 ag-2, D2 PAM-2)
COc1cc(C)c(/C=C(\C#N)C(=O)Nc2ccc(C)cc2)cc1C(C)C	D2 antagonist 74.7
CCn1c(CN2CCCCC2)nc2cc(S(=O)(=O)N3CCCCC3)ccc21	D2 antagonist 55
Cc1csc(=O)n1CCC(=O)OC(C)C(=O)Nc1ccc(N2CCOCC2)cc1 (stereo unspecified)	none
CCCCOc1ccc(-c2nc(-c3cccnc3)no2)cc1	D2 antagonist 34.4
CCn1cc(C(=O)N2CCc3ccccc3C2)c(=O)c2cc(S(=O)(=O)N3CCCCC3)ccc21	D2 ag-1 68 (no result: D2 PAM-1, D2 ag-2)
Cc1ccc(C)c(OCCn2cc(C(=O)c3ccco3)c3ccccc32)c1	none (no result: D2 antagonist, D2 PAM-1, D2 ag-2)
CC(CN(C)C)CN1c2ccccc2Sc2ccccc21 (stereo unspecified)	D2 antagonist 76
CCOC(=O)c1[nH]c2ccccc2c1NC(=S)Nc1ccccc1	D2 ag-2 inconclusive
O=C(OCc1cc(=O)n2nc(-c3cccs3)sc2n1)c1ccccc1	none (no result: D2 antagonist, D2 PAM-1, D2 ag-2)
Cc1nc(Cl)sc1C(=O)Nc1ccc(Cl)cc1	D2 antagonist 40.2
COCCCC/C(=N\OCCN)c1ccc(C(F)(F)F)cc1	D2 antagonist 53.9!
CCOc1ccc(N2CC(C(=O)NCc3ccc4c(c3)OCO4)CC2=O)cc1 (stereo unspecified)	D2 antagonist 36
CC(=O)Nc1ccc(N=Cc2c(O)c3ccccc3oc2=O)cc1	none (no result: D2 ag-1, D2 antagonist, D2 PAM-2)
COc1ccc(-c2nc(-c3ccncc3)no2)c(OC)c1	D2 antagonist 58
Cc1c(NC(=O)COc2cccc(F)c2)c(=O)n(-c2ccccc2)n1C	none
Cc1ccc(-n2nc3c(N4CCC(C(=O)NC5CCC(C)CC5)CC4)nnc(C)c3c2C)cc1 (stereo unspecified)	none (no result: D2 antagonist, D2 PAM-1, D2 ag-2, D2 PAM-2)
Cc1ccc(C(=O)Oc2oc(-c3ccccc3)nc2C=Nc2ccc(N(C)C)cc2)cc1	D2 PAM-2 39
COc1ccc(C(CNC(=O)c2cccc(S(=O)(=O)N3CCCC(C)C3)c2)N(C)C)cc1 (stereo unspecified)	D2 antagonist 76
CCOc1ccc(S(=O)(=O)N2CCN(c3c(C)cccc3C)CC2)c2ccccc12	none (no result: D2 antagonist, D2 PAM-1, D2 ag-2)
CCOCCCNC(=O)C(c1ccc(C)cc1)N(Cc1ccc2c(c1)OCO2)C(=O)c1ccccc1O (stereo unspecified)	none (no result: D2 antagonist, D2 PAM-1, D2 ag-2)
COc1cccc(NC(=O)COC(=O)c2ccccc2SCC(=O)N2CCCC2)c1	D2 PAM-1 inconclusive
CC1CCN(CCOc2ccc(OCc3ccccc3)cc2)CC1	D2 antagonist 31
Cc1ccc(C)c(N2N=C(C(=O)Nc3ccc(N4CCOCC4)cc3)CCC2=O)c1	D2 antagonist 35
Cc1ccccc1OCC(=O)Nc1ccccc1C(=O)OCc1cc(=O)n2nc(C3CC3)sc2n1	none (no result: D2 antagonist, D2 PAM-1, D2 ag-2)
COc1ccc(NC(=O)CN2C(=O)c3ccccc3S2(=O)=O)cc1OC	D2 PAM-2 33.5
COc1cccc2c1cc1c(=O)n(CC(=O)N3CCN(c4ccccc4F)CC3)nc(C)n12	none (no result: D2 antagonist, D2 PAM-1, D2 ag-2)
O=C(CSCC(=O)Nc1cccc2ccccc12)Nc1cccc2ccccc12	none (no result: D2 ag-1, D2 antagonist, D2 PAM-2)
COc1ccc(-c2cc(C(F)F)n3ncc(C(=O)N4CCN5CCCC5C4)c3n2)cc1 (stereo unspecified)	D2 antagonist 51.8
COc1ccc(/C(N)=N/OC(=O)c2cccs2)cc1OC	D2 PAM-1 71, D2 ag-2 42
O=S1(=O)CCOC[C@H](c2ccccc2)N1Cc1ccccc1	D2 antagonist 30.2
Cn1nccc1NC(=O)Nc1ccccc1	none
COc1cc2c(cc1OC)CN(Cc1cccs1)CC2	none
O=C(NCCCn1cccn1)c1cc(COc2ccccc2)on1	none (no result: D2 ag-1, D2 antagonist, D2 PAM-2)
NC(=O)CC(NC(=O)Cc1ccc(Br)cc1)c1ccc(NC2CCN(Cc3ccccc3)CC2)c([N+](=O)[O-])c1 (stereo unspecified)	none

From PubChem
